High-throughput results deposited in PubChem BioAssay by National Center for Advancing Translational Sciences (NCATS).
MCF10A rereplic = DNA re-replication induction in MCF 10a cells; MCF 10A DNA re-replication, Hoechst nuclear intensity, 48 h; Potency, µM (titrated, usually from 46.1 µM), for the others: at the top dose activity, positive = re-replication, actives largely listed as activators; 350,000 tested, 2.9% active; further: % of control where 0% means no effect; nearly all actives have a fitted effect of over 50% in size
SW480 rerep = DNA re-replication induction in SW480 cells; AID 624297; Potency, µM (highest dose often 46.1 µM), for inactives: top-dose re-replication activation, usual class: activators; SW480 DNA re-replication, Hoechst DNA content imaging, 48 h; 340,000 tested, 1.8% active; further: % of control where 0% means no effect; nearly all actives have a fitted effect of over 55% in size
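Compounds, transferred as 23 nL by pin tool, were incubated with cells for 48 hr; DNA content per nucleus was then quantified by Hoechst staining and fluorescence plate imaging.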
ELG1 DNA repair = ELG1-dependent DNA repair inhibition | HEK293T ELG1-luciferase reporter, luminescence, 16 h; DNA damage induced by 5-fluorouridine | 330,000 tested, 2.3% active | AID 504467 | Potency, µM (top dose mostly 46.1 µM), without a hit: at the top dose activity change, negative = inhibition, most hits filed as inhibitors; further: on the % scale 0 is the no-effect control and ±100 the full control effect; nearly all actives have a fitted effect of over 55% in size
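In this reporter screen, reduction of luminescence relative to DMSO vehicle indicated activity. Compounds and 5-fluorouridine were added together to 2,000 cells per well, incubated for 16 hr at 37 °C, then developed with ONE-Glo.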
KB-V1 MDR tox = kills drug-selected multidrug resistant KB-V1 cells; KB-V1 MDR cells viability, CellTiter-Glo, 72 h; Potency, µM (titrated, usually from 46.1 µM), actives largely listed as cytotoxic; 400,000 tested, 3.4% active; AID 1347076; further: on the % scale 0 is the no-effect control and ±100 the full control effect; nearly all actives have a fitted effect of over 60% in size
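KB-V1, DMEM (no phenol red) + 10% FBS; cpd pin-transferred, titration series; 72 h, 37 degrees C; CellTiter-Glo, luminescence. Data normalized, curve-fit.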
KB-3-1 cytotox = kills parental KB-3-1 adenocarcinoma cells; KB-3-1 viability, CellTiter-Glo ATP luminescence, 72 h; Potency, µM (series often up to 46.1 µM), usual class: cytotoxic; 400,000 tested, 1.4% active; further: on the % scale 0 is the no-effect control and ±100 the full control effect; nearly all actives have a fitted effect of over 60% in size
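Here the drug-naive KB-3-1 line serves as comparator for MDR sub-line selectivity; cells received compound titrations, 72 h at 37 °C, then CellTiter-Glo readout.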
Numbers without * were called inactive; i = inactive; u = inconclusive; x = no result shown; ! = not confirmed by another sample; [ ] = another dose, or the depositor's remark. Shown are actives, neighbours in structure and some others; about 8.2% of the full set was active somewhere. The call rests on the fitted dose curve; in most records, active means well fitted curve in the direction sought with a large enough effect; inconclusive means small, poorly fitted or top-dose-only effect, or another doubt; inactive means no such curve, though single readings can be large; an effect the other way counts as inactive or inconclusive. Potency means the concentration at half of the fitted maximal effect.

SMILES | MCF10A rereplic | SW480 rerep | ELG1 DNA repair | KB-V1 MDR tox | KB-3-1 cytotox
O=C1CC23c4ccccc4N4C(=O)CC5OCC=C6CN1C2CC6C5C43 (centres undefined) | 0.6% | 0.2% | x | 14.6µM* | i
CCCc1nnc(NC(=O)CCC(=O)N2CCN(CCOC(c3ccccc3)c3ccccc3)CC2)s1 | 6.7% | -0.8% | u | i | i
c1ccc2c(c1)OCC(C1=NCCN1)O2 (centres undefined) | 18.4µM*! | u | 8.6% | i | u
CN1CC=C(/C=C/c2ccc(-c3ccccc3)cc2)CC1 | 16.4µM* | 5.6% | u | i | i
O=C1NCCOC(=O)[C@H](Cc2ccc(F)cc2)CC/C=C/C[C@H]1CC(=O)N(CCO)Cc1ccccc1 | 17.5% | -3.1% | u | i | i
S=P(NCCSCc1ccccc1)(N1CC1)N1CC1 | 14.6µM* | 9.2µM* | x | i | i
NC(=O)c1ncn(C2OC(CO)C(O)C2O)n1 (centres undefined) | -1.4% | -2.5% | x | x | x
O=C(CSc1nnc(NC(=O)c2cc(Br)ccc2Cl)s1)NCC1CCCO1 (centres undefined) | -0.5% | u | -7.6% | i | i
NC1(C(=O)O)CCCc2ccc(N(CCCl)CCCl)cc21 (centres undefined) | u | u | x | i | i
CC1(C)C(C=C(Cl)Cl)C1C(=O)OCc1cccc(Oc2ccccc2)c1 (centres undefined) | 0.0052µM*! | -48.4% | 6.2% | i | i
c1ccc(N2CCN(c3ccccc3)CC2)cc1 | x | x | x | i | i
C[C@H]1CCCC=CC2C[C@H](O)C[C@@H]2[C@H](O)C=CC(=O)O1 (some centres undefined) | x | x | x | 0.0184µM* | 0.0073µM*
COc1ccc(S(=O)(=O)N(C)C[C@H]2Oc3c(NC(=O)NC4CCCCC4)cccc3C(=O)N([C@H](C)CO)C[C@@H]2C)cc1 | 10.7% | u | u | i | i
[S]=[Sb][S][Sb]=[S] | -1.3% | -1.8% | x | x | x
Cc1cccc(C(=O)NCCC(=O)NCc2ccccc2F)c1 | u | -44.4% | 14.1% | i | i
CN1C2CCC1/C(=C/c1ccccn1)C(=O)/C2=C\c1ccccn1 | u | u | 1.84µM* | u | 0.92µM*
CCCc1nc(SC)ncc1C(=O)Nc1ccc(Cl)cc1C(=O)c1ccccc1 | x | x | x | i | i
Clc1ccc(CCC(Cn2ccnc2)Sc2c(Cl)cccc2Cl)cc1 (centres undefined) | u | -56.2% | u | 20.6µM* | u
CC12CC[C@H]3[C@@H](CCC4(O)C[C@H](O)CCC34/C=N/NC(=O)c3ccccc3Cl)C1(O)CCC2C1=CC(=O)OC1 (some centres undefined) | 14.2% | -6.0% | -2.6% | i | i
C=CCc1cc(C=C2C(=O)NC(=O)NC2=O)cc(OC)c1OCc1ccc(C(=O)O)cc1 | u | -33.9% | -5.0% | i | i
O=C1C(=O)c2ccccc2-c2ccccc21 | u | u | 7.31µM* | 4.11µM* | 5.17µM*
COc1ccc2cc1Oc1ccc(cc1)C[C@H]1c3cc(c(OC)cc3CCN1C)Oc1c(OC)c(OC)cc3c1[C@@H](C2)N(C)CC3 | -12.8% | u | -6.8% | i | i
Oc1cc(Cl)c(Cl)c(Cl)c1Cl | 14.6µM* | -2.9% | x | i | i
CCC(CO)Nc1ccc([N+](=O)[O-])c2cccnc12 (centres undefined) | 0.6% | -10.7% | 3.6% | 18.4µM* | u
CCC1(CC)C(=O)NC(=O)N(C)C1=O | 5.0% | -1.0% | x | x | x
SMILES | MCF10A rereplic | SW480 rerep | ELG1 DNA repair | KB-V1 MDR tox | KB-3-1 cytotox
Cc1ccccc1N1C(=O)NC(=O)/C(=C\c2cc(Br)c(N3CCOCC3)o2)C1=O | 7.31µM* | u | 9.7% | i | i
Cc1ccc(-n2c(/C=C\c3ccc(F)c(F)c3)nc3ccccc3c2=O)c(C)c1 | x | x | x | 4.11µM* | 2.91µM*
CNC(=O)Oc1cccc(-c2cn3cc(Cl)ccc3n2)c1 | 2.4% | -459.8% | u | i | i
CC1CCc2c(sc3nc(CSc4n[nH]c(N)n4)[nH]c(=O)c23)C1 (centres undefined) | 12.2% | -1.5% | u | i | i
CC(C)(C)NC(=O)N1c2ccccc2Sc2ccccc21 | u | -5.1% | u | i | u
COC(=O)[C@@]1(Cc2ccccc2)[C@H]2C(=O)N(Cc3ccccc3)C(=O)[C@H]2[C@H]2CN=C(SCc3ccc(C#N)cc3)N21 | 5.1% | u | -21.8% | i | i
CC1(C)CC(=O)C2=C(C1)OC(N)=C([N+](=O)[O-])C2c1ccc(C#N)s1 (centres undefined) | -1.1% | u | 4.1% | i | u
Cc1ccc(O)c(C(=O)c2cc(C(=O)NCCC(C)C)c(=O)n(CCC(C)C)c2)c1 | u | u | u | u | i
COC1CC(=C(c2cccs2)c2cccs2)C[N+](C)(C)C1 (centres undefined) | 1.7% | -3.3% | x | x | x
O=[N+]([O-])c1oc2ccc3ccccc3c2c1CCO | 5.17µM* | u | x | 5.8µM* | u
CCN(CC)c1ccc(NC(=O)c2cccc(C)c2)cc1S(=O)(=O)Nc1ccccc1OC | 0.5% | x | u | u | i
CC12CCC3c4ccc(OP(=O)(N5CC5)N5CC5)cc4CCC3C1CCC2=O (centres undefined) | u | 3.1% | x | u | i
C/C(=C\c1ccc(N(C)C)cc1)[N+](=O)[O-] | 2.59µM* | 5.8µM* | u | u | u
N#Cc1cn(C2OC(CO)C(O)C2O)c2ncnc(N)c12 (centres undefined) | 18.7% | 12.0% | x | u | 0.0073µM*
COC(=O)C1=C(c2ccc(-c3ccccc3)c(F)c2)C[C@@H]2CC[C@H]1N2C(=O)NCCOc1ccccc1Cl | 1.2% | u | u | 20.6µM* | u
C=CCn1c(O)c(C(CC)=NCCCO)c(=O)[nH]c1=O | 15.9% | -8.6% | u | i | i
c1ccc2c(CN3CCCCCC3)c[nH]c2c1 | -7.2% | 0.3% | u | i | 14.6µM*
O=C1CC2OCC=C3CN4CC[C@]56c7ccccc7N1C5C2[C@H]3C[C@H]46 (some centres undefined) | x | -3.3% | x | x | x
CCOC(=O)C1(c2ccccc2)CCN(CC(=O)Nc2cccc3ccccc23)CC1 | u | 20.6µM* | u | 3.66µM* | i
COc1cc2c3c(c1OC)Oc1ccc(cc1)C[C@H]1c4c(cc(OC)c(OC)c4Oc4ccc(cc4)C[C@@H]3N(C)CC2)CCN1C | u | 2.59µM* | 2.3% | i | i
COC(=O)C1=C(c2cc3ccccc3o2)C[C@@H]2CC[C@H]1N2C(=O)NC(C)C | 14.7% | 10.3µM* | x | i | i
COC1/C=C/C=C(\C)Cc2cc(O)c(Cl)c(c2)N(C)C(=O)CC(OC(=O)C(C)C)C2(C)OC2C(C)C2CC1(O)NC(=O)O2 (centres undefined) | u | u | x | 0.731µM* | u
O=C1NC2C(=CC(O)C(O)C2O)c2cc3c(c(O)c21)OCO3 (centres undefined) | u | u | x | u | 0.103µM*
